Consider 20 compounds from PubChem BioAssay (Tox21).

A short description of assay [1]: A CellTox Green Cytotoxicity Assay to monitor cytotoxicity in HEK293 cells - 40 hour (AID 1224871). Note: nearly all actives have a fitted effect of over 45% in size. Note: potency is the fitted concentration of half-maximal effect. Put shortly: (§1)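 Tox21 screen in HEK293: membrane-impermeant cyanine dye fluoresces on binding dead-cell DNA; compound pinned 5 h post-seeding, plates held at 37 C, signal read repeatedly through 40 h.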
Assay [2] is described as follows: qHTS RealTime-Glo MT Cell Viability Assay in HEK293 cells - 16 hour (AID 1224872). Note: nearly all actives have a fitted effect of over 50% in size. Note: potency is the fitted concentration of half-maximal effect. Put shortly: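 Reads taken at 0, 8, 16, 24, 32 and 40 h from the same wells. HEK293 cells (600/well) carried RealTime-Glo reagents from seeding, with compound added after a 5 h settle at 37 C.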
A short description of assay [3]: qHTS RealTime-Glo MT Cell Viability Assay in HepG2 cells - 8 hour (AID 1224873). Note: nearly all actives have a fitted effect of over 55% in size. Note: potency is the fitted concentration of half-maximal effect. Put shortly:
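HepG2 cells (600/well) mixed with RealTime-Glo MT reagent, settled 5 h at 37 C/5% CO2 before compound addition. Nonlytic NanoLuc luminescence from viable-cell prosubstrate reduction read repeatedly during 40 h treatment at 37 C.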
For orientation: In qHTS, concentration-response curves come from the screen itself.

Assay [4] is described as follows: qHTS RealTime-Glo MT Cell Viability Assay in HEK293 cells - 40 hour (AID 1224874). Note: nearly all actives have a fitted effect of over 50% in size. Note: potency is the fitted concentration of half-maximal effect. Particulars: RealTime-Glo luminescence; max response: stronger effect = lower value. The procedure, abridged: (§2)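 HEK293 + NanoLuc + prosubstrate, 600 cells/well; 5 h, 37 C/5% CO2; compound 23 nL in DMSO by pintool; 37 C; luminescence read at 0, 8, 16, 24, 32 and 40 h time points.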
A short description of assay [5]: A CellTox Green Cytotoxicity Assay to monitor cytotoxicity in HEK293 cells - 24 hour (AID 1224875). Note: series mostly up to about 77 µM; nearly all actives have a fitted effect of over 45% in size. Put shortly:
as §1

Assay [6] in a line: A CellTox Green Cytotoxicity Assay to monitor cytotoxicity in HepG2 cells - 16 hour (AID 1224876). Note: nearly all actives have a fitted effect of over 45% in size. Note: potency is the fitted concentration of half-maximal effect. Put shortly:
(§3)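 Measurements at 0, 8, 16, 24, 32 and 40 h of treatment captured CellTox Green fluorescence in HepG2 cells that had been co-plated with reagent and preincubated 5 h at 37 C/5% CO2.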

Assay [7] in a line: qHTS RealTime-Glo MT Cell Viability Assay in HepG2 cells - 32 hour (AID 1224877). Note: nearly all actives have a fitted effect of over 55% in size. Note: potency is the fitted concentration of half-maximal effect. The procedure, abridged:
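HepG2 suspension premixed with RealTime-Glo reagents is plated at 600 cells per well and left 5 h at 37 C/5% CO2. Compounds in DMSO then go in, and bioluminescence reflecting viable cell number is recorded over 40 h.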

Assay [8] is described as follows: A CellTox Green Cytotoxicity Assay to monitor cytotoxicity in HepG2 cells - 24 hour (AID 1224878). Note: nearly all actives have a fitted effect of over 45% in size. Note: potency is the fitted concentration of half-maximal effect. The procedure, abridged: as §3
Assay [9] can be described thus: A CellTox Green Cytotoxicity Assay to monitor cytotoxicity in HepG2 cells - 40 hour (AID 1224879). Note: nearly all actives have a fitted effect of over 40% in size. Note: potency is the fitted concentration of half-maximal effect. Put shortly:
as §3

Assay [10] can be described thus: qHTS RealTime-Glo MT Cell Viability Assay in HEK293 cells - 0 hour (AID 1224880). Put shortly: as §2

“And” between values parts separate entries of the source, which are not always exact repeats. Identical values can stand only once. Records with an inconclusive call do not appear. A structure can be active in one record and inactive in another. The source made the active and inactive calls. Calls come from the whole dose curve; as a rule, active = well fitted curve in the direction sought with a large enough effect in the repeat runs; inconclusive = weak or mixed curves; inactive = no such curve, though single readings can be large; an effect the other way counts as inactive or inconclusive.
% is set by controls: 0 for no effect and ±100 for the full control effect.

Turning to `CCOP(=S)(OCC)SCn1c(=O)oc2cc(Cl)ccc21`, the Potency result in [1], in assay [3], in assay [5], in assay [6], in assay [7] and in assay [8] was “inactive” throughout. The Potency entry in assay [9] and in [10] was “inactive” each time. The Potency was 26.3 µM (active) and 19.5 µM (active) in assay [2]; 29.5 µM (active) in [4].

On to `COP(=S)(OC)Oc1ccc(Sc2ccc(OP(=S)(OC)OC)cc2)cc1`, for which the Potency result in assay [1], in assay [2], in assay [3], in assay [5], in [6] and in assay [7] was “inactive” each time. Besides, the Potency result in assay [8], in assay [9] and in [10] was “inactive” throughout. Besides, the max response in [4] is 5.12% (inactive).

Regarding `Cn1c(-c2ccccc2)cc(-c2ccccc2)[n+]1C`, the Potency entry in assay [1], in [3], in [5], in assay [6], in [7] and in assay [8] was “inactive” in each case. Further, the Potency result in assay [9] and in [10] was “inactive” throughout. In addition, the Potency in assay [4] was 9.75 µM (active) and 21.9 µM (active).

On to `N#Cc1nn(-c2c(Cl)cc(C(F)(F)F)cc2Cl)c(N)c1S(=O)C(F)(F)F` (stereo not drawn), for which the Potency entry in assay [1], in [3], in [6], in assay [7], in assay [8] and in assay [9] was “inactive” throughout. Also, in assay [2], the Potency was 22 µM (active) and 21.3 µM (active).

As to `Cc1cccc(N=Nc2ccc(N(C)C)cc2)c1`, the Potency result in assay [1], in assay [5], in assay [6], in assay [7], in [8] and in assay [9] was “inactive” throughout. For the same compound, the Potency entry in [10] was “inactive”.

In the case of `CCCCCCCCCC(CC)c1ccc(S(=O)(=O)O)cc1` (stereo not drawn), the Potency entry in [2], in assay [3], in [7] and in assay [10] was “inactive” throughout. In addition, the Potency in assay [4] was 44.1 µM (active); in assay [6] it was 49 µM (active) and 16.9 µM (active) and 42 µM (active); in assay [8] it was 54.9 µM (active) and 21.3 µM (active) and 38.9 µM (active); in assay [9] it was 21.3 µM (active) and 38.9 µM (active). Besides, the max response in [4] was -25.5% (inactive) and -23.7% (inactive) and -24.7% (inactive).

Regarding `COC(=O)Nc1nc2ccccc2[nH]1`, the Potency entry in [1], in assay [2], in [3], in assay [6], in [7] and in [8] was “inactive” each time. In addition, the Potency in assay [9] was 5.49 µM (active) and 11 µM (active).

Turning to `Oc1ccc(Cl)cc1Cc1ccccc1`, the Potency in [1] is 11 µM (active) and 21.3 µM (active); in assay [2], 21.9 µM (active) and 17.6 µM (active); in assay [3], 49.6 µM (active) and inactive; in assay [6], “inactive and 33.1 µM (active)”; in assay [7], “inactive and 49.6 µM (active)”; in assay [8] it was “inactive and 15.7 µM (active)”. In assay [9], the Potency entry was “inactive and 19.7 µM (active)”. Further, the Potency entry in assay [10] is “inactive”.

Consider `CC1=C(C(=O)Nc2ccccc2)SCCO1`, for which the Potency entry in assay [1], in assay [2], in assay [3], in assay [6], in [7] and in assay [8] was “inactive” throughout. Besides, the Potency entry in [9] and in assay [10] was “inactive” in each case.

`Clc1ccccc1-c1nnc(-c2ccccc2Cl)nn1`: the Potency result in [1], in assay [2], in assay [3], in [6], in [7] and in assay [8] was “inactive” in each case. Besides, the Potency result in assay [9] and in assay [10] was “inactive” throughout.

`CCCCSP(=O)(SCCCC)SCCCC`: the Potency entry in [1], in assay [2], in [3], in [5], in [6] and in assay [7] was “inactive” each time. Also, the Potency result in assay [8], in [9] and in assay [10] was “inactive” each time.

As for `Cc1ccc([N+](=O)[O-])cc1`, the Potency entry in assay [1], in [2], in [3], in assay [5], in assay [6] and in assay [7] was “inactive” throughout. In addition, the Potency result in assay [8] and in assay [9] was “inactive” in each case.

Consider `CCCCCCCCCc1ccc(O)cc1`, for which the Potency in assay [1] was 44.1 µM (active) and inactive; in assay [2] it was 6.99 µM (active) and 4.36 µM (active); in assay [6] it was 39.3 µM (active); in assay [8] it was 44.1 µM (active) and 38.9 µM (active); in assay [9], 24.8 µM (active). The Potency result in assay [3], in assay [7] and in assay [10] was “inactive” throughout.

As for `CCC/C=N/O`, the Potency result in assay [1], in assay [2], in [3], in assay [5], in assay [6] and in [7] was “inactive” in each case. The Potency result in [8], in assay [9] and in assay [10] was “inactive” throughout.

`CCNCC`: the Potency result in [1], in assay [2], in assay [3], in assay [5], in [6] and in assay [7] was “inactive” throughout. For the same compound, the Potency result in [8], in [9] and in assay [10] was “inactive” throughout.

As for `CCOP(=O)(OCC)OCC`, the Potency entry in assay [1], in [2], in assay [3], in [6], in [7] and in assay [8] was “inactive” each time. The Potency entry in assay [9] and in assay [10] was “inactive” each time.

Turning to `C[C@]12CC[C@H]3[C@@H](CCC4=CC(=O)CC[C@@H]43)[C@@H]1CC[C@@H]2O`, the Potency entry in assay [1], in assay [2], in assay [3], in assay [5], in [6] and in [7] was “inactive” each time. For the same compound, the Potency result in [8], in assay [9] and in [10] was “inactive” in each case.

Turning to `C[N+](C)(C)CC(=O)O`, the Potency entry in [1], in assay [2], in [3], in assay [5], in [6] and in assay [7] was “inactive” in each case. The Potency entry in assay [8] and in assay [9] was “inactive” in each case.

As for `CCOP(=O)(O)OCC` (tested in a mixture with another compound), the Potency result in assay [1] was “inactive and 24.3 µM (active)”; in assay [2], “inactive and 24.3 µM (active)”; in assay [6], “inactive and 43.3 µM (active)”; in assay [7], “inactive and 48.6 µM (active)”; in assay [8] it was “inactive and 43.3 µM (active)”; in assay [9], “inactive and 34.4 µM (active)”. The Potency entry in assay [3] and in assay [10] was “inactive” throughout.

Take `CSc1nc(NC(C)C)nc(NC(C)C)n1`: the Potency entry in assay [1], in [2], in assay [3], in assay [5], in [6] and in assay [7] was “inactive” each time. For the same compound, the Potency result in assay [8], in [9] and in assay [10] was “inactive” in each case.
